Experimental data reported in the supplement of paper PMC8699584.
Where “and” joins values, the source holds several entries; their conditions need not be identical. Equal values may be shown once. Where a name gives a salt, the structure may show the parent alone. ± gives the standard deviation of the averaged measurements.

Assays:
[1] = test system: Molm13; assay: cell viability relative to DMSO control (bortezomib = 0%); higher = less growth inhibition; conditions: 10 nM; 72 h
How it was run: (§1)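 Cell viability was assessed by CellTiter-Glo luminescence. Acute myeloid leukemia cells were seeded at 1000 cells per well in 50 µL on a 384-well library of 679 compounds at a single 10 nM dose for 72 h. Per-plate linear regression set DMSO-treated cells at 100% and positive-control-treated cells at 0%.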

[2] = test system: Mv4-11; assay: as above; conditions: 10 nM; 72 h
How it was run: as §1

NCCCNc1ccc(Nc2nccc(Nc3cc(C4CC4)[nH]n3)n2)cc1
cell viability [1]: 94.71 ± 0.31% | cell viability [2]: 110 ± 7.2%

CC(C)c1cnc(NC(=O)Cc2ccccc2)s1
cell viability [1]: 92.8 ± 37% | cell viability [2]: 98.7 ± 9.3%

O=C(O)CN1C(=O)c2c(I)c(I)c(I)c(I)c2C1=O
cell viability [1]: 126 ± 38% | cell viability [2]: 107 ± 3.2%

O=C(c1cccc(Cl)c1F)N1CCN(Cc2cccc(Nc3nccs3)n2)CC1
cell viability [1]: 95.9 ± 11% | cell viability [2]: 115 ± 9.6%

CC(=O)CC(c1ccccc1)c1c(O)c2ccccc2oc1=O (stereo unspecified) [Warfarin sodium]
cell viability [1]: 105 ± 6.5% | cell viability [2]: 114 ± 4.9%

NCCNS(=O)(=O)c1cccc2cnccc12 [H-9 (hydrochloride)]
cell viability [1]: 114 ± 24% | cell viability [2]: 111 ± 4.7%

CCCCCCCCCCCCCCCCCCOP(=O)([O-])OC1CC[N+](C)(C)CC1 [Perifosine (KRX-0401)]
cell viability [1]: 93.8 ± 14% | cell viability [2]: 110 ± 5.1%

CN(C)C/C=C/C(=O)Nc1cc2c(Nc3ccc(F)c(Cl)c3)ncnc2cc1O[C@H]1CCOC1 [Afatinib (BIBW2992)]
cell viability [1]: 87.5 ± 7.3% | cell viability [2]: 97.7 ± 6.9%

COc1ccc(COc2ccc(Cc3cnc(N)nc3N)cc2OC)cc1
cell viability [1]: 110 ± 17% | cell viability [2]: 123 ± 11%

O=C(Nc1nc2cccc(-c3ccc(CN4CCS(=O)(=O)CC4)cc3)n2n1)C1CC1 [Filgotinib (GLPG0634)]
cell viability [1]: 86.4 ± 6% | cell viability [2]: 107.7 ± 0.87%

COc1ccc(-c2cc(=O)c3c(O)cc(O)cc3o2)cc1O [Diosmetin]
cell viability [1]: 93.4 ± 11% | cell viability [2]: 96.8 ± 6.3%

CO[C@H]1C[C@@H]2CC[C@@H](C)[C@@](O)(O2)C(=O)C(=O)N2CCCC[C@H]2C(=O)O[C@H]([C@H](C)C[C@@H]2CC[C@@H](O)[C@H](OC)C2)CC(=O)[C@H](C)/C=C(\C)[C@@H](O)[C@@H](OC)C(=O)[C@H](C)C[C@H](C)/C=C/C=C/C=C/1C [Rapamycin (Sirolimus)]
cell viability [1]: 34.4 ± 8.5% | cell viability [2]: 43.3 ± 15%

Cn1cc(C2=C(c3ccc(Cl)cc3Cl)C(=O)NC2=O)c2ccccc21
cell viability [1]: 96.9% and 84.3% | cell viability [2]: 106% and 108%

CN1CCN(CCCNc2ncc(Cl)c(-c3cc4c(C(=O)NC5CC5)cccc4s3)n2)CC1
cell viability [1]: 110 ± 3.6% | cell viability [2]: 109 ± 13%

Oc1cc(-c2nc(-c3ccccc3)[nH]c2-c2ccncc2)ccc1Cl
cell viability [1]: 105 ± 34% | cell viability [2]: 105 ± 3.6%

N#C/C(=C(/N)Sc1ccc(N)cc1)c1ccccc1C(F)(F)F
cell viability [1]: 108 ± 28% | cell viability [2]: 110 ± 8.3%

COc1cc(Nc2ncc(F)c(Nc3ccc4c(n3)N(COP(=O)(O)O)C(=O)C(C)(C)O4)n2)cc(OC)c1OC [Fostamatinib (R788)]
cell viability [1]: 99.7 ± 0.34% | cell viability [2]: 104 ± 1.8%

CN1CC[C@H](c2c(O)cc(O)c3c(=O)cc(-c4ccccc4Cl)oc23)[C@H](O)C1 [Flavopiridol (Alvocidib) hydrochloride]
cell viability [1]: 113.8 ± 0.38% | cell viability [2]: 100 ± 3.2%

CC(=O)/C(C)=N/O [2,3-Butanedione 2-Monoxime]
cell viability [1]: 79.4 ± 21% | cell viability [2]: 119 ± 7.6%

CC(C)(C)n1nc(-c2cccc3ccccc23)c2c(N)ncnc21
cell viability [1]: 95.9 ± 9.6% | cell viability [2]: 110 ± 10%

CC(=O)Nc1nc(C)c(-c2ccc(Cl)c(S(=O)(=O)NCCO)c2)s1
cell viability [1]: 104 ± 3.5% | cell viability [2]: 97.8 ± 21%

Cn1cc(C2=C(c3cn(CCCSC(=N)N)c4ccccc34)C(=O)NC2=O)c2ccccc21 [Ro 31-8220 Mesylate]
cell viability [1]: 108 ± 2.3% | cell viability [2]: 102 ± 4%

C=CC(=O)Nc1cccc(Nc2nc(Nc3ccc(N4CCN(C(C)=O)CC4)cc3OC)ncc2C(F)(F)F)c1 [Rociletinib (CO-1686, AVL-301)]
cell viability [1]: 108 ± 10% | cell viability [2]: 110 ± 1.6%

Cc1cc(Nc2ncc(Cl)c(Nc3ccccc3S(=O)(=O)C(C)C)n2)c(OC(C)C)cc1C1CCNCC1 [LDK378(Ceritinib)]
cell viability [1]: 110 ± 4.9% | cell viability [2]: 103.8 ± 0.72%

COc1cc2ncnc(Nc3ccc(Cl)cc3F)c2cc1OC
cell viability [1]: 108 ± 8.2% | cell viability [2]: 102 ± 6.2%

CC(C)=CCc1cc2c(cc1O)oc(=O)c1c3ccc(O)cc3oc21 [Psoralidin]
cell viability [1]: 111 ± 27% | cell viability [2]: 124 ± 22%

Oc1ccc(Nc2nc(-c3ccc(Cl)cc3)cs2)cc1
cell viability [1]: 99.73 ± 0.67% | cell viability [2]: 105.24 ± 0.067%

CCOc1cc(C(=O)N2CCC(N3CCN(C)CC3)CC2)ccc1Nc1ncc2c(n1)N(C1CCCC1)c1ccccc1C(=O)N2C
cell viability [1]: 111 ± 7.2% | cell viability [2]: 96.1 ± 19%

CC(C)(C)c1cc(C=C(C#N)C(N)=S)cc(C(C)(C)C)c1O
cell viability [1]: 108 ± 5.4% | cell viability [2]: 111 ± 3.4%

N#CC(=Cc1cc(Cl)cc(Cl)c1)c1cccnc1
cell viability [1]: 116 ± 8.1% | cell viability [2]: 108 ± 7.3%

CCN(CC)CCNC(=O)c1c(C)[nH]c(/C=C2\C(=O)Nc3ccc(F)cc32)c1C [Sunitinib Malate]
cell viability [1]: 83.1 ± 1.1% | cell viability [2]: 97.8 ± 4.2%

Cc1cccc(CC(=O)N2CCc3c2ccc(-c2cn(C)c4ncnc(N)c24)c3F)n1
cell viability [1]: 114 ± 3.6% | cell viability [2]: 119 ± 22%

CCOc1cc(N2CCC(O)CC2)ccc1Nc1ncc2c(n1)N(C)c1ccccc1C(=O)N2C
cell viability [1]: 98.8 ± 5.5% | cell viability [2]: 98.8 ± 2%

CN1C/C=C/CCOc2cccc(c2)-c2ccnc(n2)Nc2cccc(c2)C1
cell viability [1]: 86.77 ± 0.29% | cell viability [2]: 102 ± 22%

COc1cc(N2CCOCC2)ccc1Nc1ncc(F)c(Nc2ccccc2NS(C)(=O)=O)n1
cell viability [1]: 98.1 ± 5.6% | cell viability [2]: 111 ± 4.2%

COc1cccc(-c2cc(=O)c3ccccc3o2)c1N
cell viability [1]: 105 ± 10% | cell viability [2]: 103 ± 8.4%

COc1cc2ncnc(Nc3ccc(O)cc3)c2cc1OC
cell viability [1]: 116 ± 5% | cell viability [2]: 102 ± 7.1%

CN(C)C[C@@H]1CCn2cc(c3ccccc32)C2=C(C(=O)NC2=O)c2cn(c3ccccc23)CCO1 [Ruboxistaurin hydrochloride]
cell viability [1]: 90 ± 7.3% | cell viability [2]: 101 ± 10%

CCCCCCCCCC(=O)CC(O)S(=O)(=O)O (stereo unspecified) [Sodium houttuyfonate]
cell viability [1]: 108 ± 1.5% | cell viability [2]: 106 ± 1.1%

C=CC(=O)Nc1cc2c(Nc3ccc(F)c(Cl)c3)ncnc2cc1OCCCN1CCOCC1 [Canertinib dihydrochloride]
cell viability [1]: 101 ± 3.2% | cell viability [2]: 111 ± 6.1%

COc1cc(/C=C(\C#N)C(N)=O)cc(CSc2nc3ccccc3s2)c1O
cell viability [1]: 112 ± 4.3% | cell viability [2]: 93.1 ± 5.8%

O=C(NCc1ccccc1)c1csc(Nc2ccncn2)n1 [Thiazovivin]
cell viability [1]: 115 ± 7.6% | cell viability [2]: 113 ± 3.7%

COc1cc2ncnc(Nc3ccc(F)c(Cl)c3)c2cc1NC(=O)/C=C/CN1CCCCC1
cell viability [1]: 104 ± 3.3% | cell viability [2]: 108 ± 1.3%

CC(C)n1nc(-c2ccc3oc(N)nc3c2)c2c(N)ncnc21
cell viability [1]: 89.4 ± 12% | cell viability [2]: 86.16 ± 0.51%

Cc1cc(C)c(/C=C2\C(=O)Nc3ccccc32)[nH]1 [Semaxanib (SU5416)]
cell viability [1]: 82.4 ± 11% | cell viability [2]: 98 ± 16%

O=C1NC(=O)/C(=C/c2cccc(C(F)(F)F)c2)S1
cell viability [1]: 112 ± 15% | cell viability [2]: 119 ± 17%

CN1C(=O)C(c2c[nH]c3ccccc23)=C(c2c[nH]c3ccccc23)C1=O [Bisindolylmaleimide V]
cell viability [1]: 124 ± 11% | cell viability [2]: 113 ± 9.1%

CCN(CC)CCCCNc1ncc2cc(-c3cc(OC)cc(OC)c3)c(NC(=O)NC(C)(C)C)nc2n1
cell viability [1]: 114% and 117% | cell viability [2]: 113% and 119%

Cc1cncc2cccc(S(=O)(=O)N3CCCNC[C@@H]3C)c12 [(S)-H-1152 (hydrochloride)]
cell viability [1]: 100 ± 4.3% | cell viability [2]: 101 ± 3%

CNC(=O)CN1CCC(Oc2cc3c(Nc4cccc(Cl)c4F)ncnc3cc2OC)CC1 [AZD8931 (Sapitinib)]
cell viability [1]: 104 ± 6.3% | cell viability [2]: 116 ± 4.9%

O=C1NC(=O)/C(=C/c2ccc3c(c2)OC(F)(F)O3)S1
cell viability [1]: 102 ± 18% | cell viability [2]: 104 ± 34%

Cn1c(=O)n(-c2ccc(C(C)(C)C#N)cc2)c2c3cc(-c4cnc5ccccc5c4)ccc3ncc21
cell viability [1]: 107 ± 2.7% | cell viability [2]: 109 ± 15%

CS(=O)(=O)c1cccc(CNc2nc(Nc3ccc4c(c3)CCC(=O)N4)ncc2C(F)(F)F)c1
cell viability [1]: 98.44 ± 0.67% | cell viability [2]: 101 ± 4.3%

Nc1ncnc2c1ncn2C1OC(COP(=O)(O)O)C(O)C1O (stereo unspecified) [Adenosine 5'-monophosphate monohydrate]
cell viability [1]: 102 ± 34% | cell viability [2]: 97.2 ± 0.99%

O=C(Nc1cccc(Nc2ncc(Br)c(NCCc3cnc[nH]3)n2)c1)N1CCCC1
cell viability [1]: 73 ± 3.7% | cell viability [2]: 81.16 ± 0.49%

Cn1cc(C2=C(c3cccc(N)c3)C(=O)NC2=O)c2ccccc21
cell viability [1]: 114.2 ± 0.55% | cell viability [2]: 113 ± 3.2%

Cc1nc2ccc(-n3ncc(C(=O)c4cc5ccccc5[nH]4)c3N)cc2[nH]1
cell viability [1]: 114 ± 3.2% | cell viability [2]: 110 ± 12%

O=C(Nc1cc(Cl)cc2c1[nH]c1cnccc12)c1cccnc1
cell viability [1]: 110 ± 1.9% | cell viability [2]: 110.7 ± 0.66%

Nc1nccc(Oc2ccc(NC(=O)c3c[nH]cc(-c4ccc(F)cc4)c3=O)cc2F)c1Cl
cell viability [1]: 60.9 ± 5.7% | cell viability [2]: 83.1 ± 3.7%

O=C(NOCC1CC1)c1ccc(F)c(F)c1Nc1ccc(I)cc1Cl
cell viability [1]: 105 ± 1.4% | cell viability [2]: 95.7 ± 9.2%

O=C(NCc1cccc(O)c1)Nc1nc(-c2ccncc2)cs1
cell viability [1]: 88.6 ± 11% | cell viability [2]: 121 ± 9%

FC(F)(F)c1ccc(CNc2ccc(Cc3c[nH]c4ncc(Cl)cc34)cn2)cn1
cell viability [1]: 89.207 ± 0.064% | cell viability [2]: 105 ± 16%

Nc1ncnc2c1c(-c1cccc(OCc3ccccc3)c1)cn2C1CC(CN2CCC2)C1 (stereo unspecified) [NVP-AEW541 (hydrochloride)]
cell viability [1]: 110 ± 11% | cell viability [2]: 90.7 ± 25%

O=S(=O)(NCCNC/C=C/c1ccc(Br)cc1)c1cccc2cnccc12 [H-89 (hydrochloride)]
cell viability [1]: 114 ± 19% | cell viability [2]: 109 ± 5.8%

O=c1cc(-c2ccccc2)oc2c(O)c(O)ccc12 [7,8-Dihydroxyflavone]
cell viability [1]: 108 ± 16% | cell viability [2]: 104 ± 4%

Cc1[nH]c(/C=C2\C(=O)Nc3ccc(S(=O)(=O)N(C)c4cccc(Cl)c4)cc32)c(C)c1C(=O)N1CCN(C)CC1
cell viability [1]: 104 ± 22% | cell viability [2]: 107 ± 13%

Cc1cncc2cccc(S(=O)(=O)N3CCCN(C(=O)CN)C[C@@H]3C)c12 [(S)-Glycyl-H-1152 (hydrochloride)]
cell viability [1]: 110 ± 9.1% | cell viability [2]: 97.4 ± 11%

COc1cc2c(cc1OC)-c1[nH]nc(Nc3cccc(F)c3)c1C2
cell viability [1]: 120 ± 23% | cell viability [2]: 116 ± 26%

Cc1ncc(CCCN(C)C)cc1Nc1ncc2c(n1)-c1ccc(C(F)(F)F)cc1NC(=S)C2
cell viability [1]: 100 ± 2.9% | cell viability [2]: 108 ± 7.1%

COc1cc(Nc2nc3ccccc3nc2NS(=O)(=O)c2ccc(NC(=O)c3ccc(C)c(OC)c3)cc2)cc(OC)c1
cell viability [1]: 107 ± 25% | cell viability [2]: 116.8 ± 0.41%

O=C1NC(=O)C(=Cc2ccc(-c3ccc(F)cc3)o2)S1 (stereo in doubt)
cell viability [1]: 106 ± 12% | cell viability [2]: 108 ± 13%

Cc1nc(Nc2ncc(C(=O)Nc3c(C)cccc3Cl)s2)cc(N2CCN(CCO)CC2)n1 [Dasatinib]
cell viability [1]: 111 ± 29% | cell viability [2]: 114 ± 2.2%

O=C(Nc1cccc(Cl)c1)Nc1ncc(CCNc2ncnc3ccsc23)s1 [SNS-314 Mesylate]
cell viability [1]: 64.7 ± 13% | cell viability [2]: 84.75 ± 0.26%
